# Activity calls are given as the source filed them. How the source made its calls: active means hit-call score of the fitted dose curve at least 0.9, where 1 is the maximum; inactive means score below 0.9.
# Read-out: Interleukin 17F (IL17F), IL17F (gene 112744)
# Test: BSK_BT_xIL17F: BioMAP Diversity Plus: BT Assay for Interleukin 17F (IL17F) Biomarker Activity (AID 2284243)
# Details: primary human B cells with PBMC
# Protocol: BSK_BT is a cell-based, multiplexed-readout assay that uses B cell and peripheral blood mononuclear cells, a human vascular primary cell co-culture, with measurements taken at 24 hours after chemical dosing in a microplate: 96-well plate.BSK_BT_xIL17F is an assay component measured in the BSK_BT assay. It measures secreted IL-17F related to regulation of gene expression using LumineX xMAP technology.Data from the assay component BSK_BT_xIL17F was analyzed at the endpoint, BSK_BT_xIL17F, in the positive analysis fitting direction relative to DMSO as the negative control and baseline of activity. Using a type of cytokine quantitation reporter, gain or loss-of-signal activity can be used to understand protein changes. To generalize the intended target to other relatable targets, this assay endpoint is annotated to the 'cytokine' intended target family, where the subfamily is 'interleukins'.
# The levels of cell surface (or secreted, indicated by the prefix "s") biomarker endpoints were measured by ELISA. Overt cytotoxicity to cells in confluent adherent cultures (all systems other than the BT system) was assessed by measuring total protein levels using sulforhodamine B (SRB) staining in parallel cultures at the time of biomarker measurements, indicated as SRB endpoints. For proliferation assays for adherent cell types, individual cell types are cultured at sub-confluence and relative cell numbers quantified by SRB staining at time points optimized for each system (48 h: 3C and CASM3C systems; 72 h: BT and HDF3CGF systems; 96 h: SAg system). SRB was performed by staining cells with 0.1% SRB after fixation with 10% TCA and reading wells at 560 nm.Viability and proliferation of PBMC (T cells) was quantified by Alamar Blue reduction for the SAg and BT systems. For PBMC viability (referred to as PBMC Cytotoxicity within the assay endpoint names), cells were plated (75,000/well in a 96-well plate) and then chemical samples added for 1 h before addition of activators, SEB and TSST-1 (20 ng/mL final concentration each). Cells were incubated for 90 h. Then, Alamar Blue (20 uL/well) (Invitrogen, Cat DAL1100) was added for 6 h, and the plates were read with a fluorescence microplate reader at 546/580 nm (excitation/emission). For PBMC proliferation, cells were plated and activated as above but incubated for only 16 h prior to addition of Alamar Blue. Plates were read after 6 h.
Compound,outcome,AC50
CCCCOC(=O)CCCCCCCC(=O)OCCCC,inactive,–
CC(=O)c1c(C)c([N+](=O)[O-])c(C(C)(C)C)c([N+](=O)[O-])c1C,–,20 µM (active)
CC=Cc1ccc(OCC)c(O)c1,inactive,–
O=C1c2ccccc2C(=O)c2c(O)ccc(O)c21,–,9.01 µM (active)
CC(=O)C1(C)CC2=C(CCCC2(C)C)CC1C (stereo not drawn),–,30.5 µM (active)
C=C(C)C(=O)OCC(CC)(COC(=O)C(=C)C)COC(=O)C(=C)C,–,27.5 µM (active)
CC(C)(C)CC(C)(C)c1ccc(OCCOCC[N+](C)(C)Cc2ccccc2)cc1,–,8.64 µM (active)
CCCCCCCCCCCCCCCC(=O)OC/C=C(C)/C=C/C=C(C)/C=C/C1=C(C)CCCC1(C)C,inactive,–
CN(C)C(=S)SC(=S)N(C)C,–,0.559 µM (active)
C=C(C)C(=O)OCCOCCOCCOC(=O)C(=C)C,inactive,–
O=C1OC[C@H](Cc2cccc(O)c2)[C@H]1Cc1cccc(O)c1,inactive,–
CC(=O)Nc1ccc(C(=O)CCl)cc1,–,3.15 µM (active)
CC(C)(N=C=O)c1cccc(C(C)(C)N=C=O)c1,inactive,–
Cc1cc(CCC(=O)OCCOCCOCCOC(=O)CCc2cc(C)c(O)c(C(C)(C)C)c2)cc(C(C)(C)C)c1O,inactive,–
CCN(CC)C(=O)N(CC)CC,inactive,–
Clc1cc(Cl)c(-c2c(Cl)c(Cl)cc(Cl)c2Cl)cc1Cl,inactive,–
Oc1c(Cl)cc(Cl)c(Cl)c1Cc1c(O)c(Cl)cc(Cl)c1Cl,–,9.92 µM (active)
CN(c1nccc(=O)[nH]1)C1CCN(c2nc3ccccc3n2Cc2ccc(F)cc2)CC1,inactive,–
COc1cc(Cl)c(OC)cc1N,inactive,–

Compound,outcome,AC50
C=C(C)[C@H]1CC=C(C)C(=O)C1,inactive,–
C[C@@H]1CCN(C(=O)[C@H](CCCN=C(N)N)NS(=O)(=O)c2cccc3c2NC[C@H](C)C3)[C@@H](C(=O)O)C1,inactive,–
c1ccc(Oc2ccccc2)cc1,inactive,–
C1=CC2C3C=CC(C3)C2C1 (stereo not drawn),inactive,–
CC(C=O)Cc1ccc(C(C)(C)C)cc1 (stereo not drawn),inactive,–
O=C1OC2(c3ccccc31)c1ccc(O)c(Br)c1Oc1c2ccc(O)c1Br,inactive,–
c1ccc2cc(Nc3ccc(Nc4ccc5ccccc5c4)cc3)ccc2c1,inactive,–
C=C(C)C(=O)OCCOCCOCCOCCOC(=O)C(=C)C,inactive,–
CCCCCC(C=O)=Cc1ccccc1,inactive,–
CC1(C)C2=CCCC(C)(C)[C@]23CC[C@H]1C3,inactive,–
CSCCC=O,inactive,–
COc1ccc(CCN2CCC(Nc3nc4ccccc4n3Cc3ccc(F)cc3)CC2)cc1,–,6.67 µM (active)
IC(I)I,inactive,–
c1ccc(CCc2ccccc2)cc1,inactive,–
COc1ccc(OC)c(N=Nc2c(O)ccc3ccccc23)c1,–,5.41 µM (active)
CN(C)C(=O)Nc1ccc(Oc2ccc(Cl)cc2)cc1,inactive,–
CCC(C)c1cc([N+](=O)[O-])cc([N+](=O)[O-])c1OC(=O)OC(C)C (stereo not drawn),–,33.7 µM (active)
CS(=O)(=O)c1ccc(C2=C(c3ccccc3)C(=O)OC2)cc1,inactive,–
CCCCN(CCCC)C(=O)N(CCCC)CCCC,–,29 µM (active)

# From PubChem BioAssay (EPA / NIEHS)
